High-throughput results deposited in PubChem by National Center for Advancing Translational Sciences (NCATS).
In the library only some 5.1% were active in any assay of this set; here they are far more common.
PNC assembly inh: High Content Assay for Compounds that inhibit the Assembly of the Perinucleolar Compartment | PC3M PTB-GFP, PNC prevalence imaging, 16 h; stronger effect = lower value | activity change (PNC), negative = inhibition, % at 10 µM | 140,000 compounds, 3.1% hits | AID 2417, 2010;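 active means readout at or below -70, meaning at least 70% loss of cells showing the perinucleolar compartment, a nuclear body marking cancer cells; inconclusive means readout between -30 and a set limit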;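 further: plate controls were DMSO wells for no effect and camptothecin positive control wells for full effect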
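PC3M cells stably expressing PTB-GFP, 750–1000 cells/well, treated 16 h at 37 °C with compound (23 nl of library stock), in duplicate. After paraformaldehyde fixation and Hoechst stain, imaged at 20x; PNC prevalence scored by image analysis.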
Tau fibril ThT: qHTS for Inhibitors of Tau Fibril Formation, Thioflavin T Binding; Microtubule-associated protein tau (Homo sapiens), P10636; recombinant tau K18 P301L, heparin-induced fibrillization, ThT fluorescence; Potency, µM (titrated, usually from 57.4 µM), for inactives: at the top dose activity, negative = inhibition, hits mostly inhibitors; 270,000 compounds, 2.1% hits; further: potency means the concentration at half of the fitted maximal effect; nearly all actives have a fitted effect of over 55% in size
Target sequence (P10636 561-689 P618L limits assumed): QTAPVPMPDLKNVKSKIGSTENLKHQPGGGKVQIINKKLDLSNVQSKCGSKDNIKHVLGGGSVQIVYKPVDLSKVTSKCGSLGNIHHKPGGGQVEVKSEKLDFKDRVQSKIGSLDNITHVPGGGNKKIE
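Heparin-induced (20 uM) aggregation of recombinant human K18 P301L tau, 15 uM unlabeled with 0.24 uM labeled, pH 7 acetate buffer, 6 hr at 37 C with compound. Fibrils quantified by 30 uM ThT fluorescence after 1 hr ambient incubation.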
NPSR antag: qHTS Assay for Antagonists of the Neuropeptide S Receptor: cAMP Signal Transduction; 220,000 compounds, 1% hits; Potency, µM (highest dose often 38.3 µM), for the others: at the top dose activity change, negative = inhibition, usual class: inhibitors; CHO-NPSR cells, cAMP TR-FRET, antagonist mode; further: potency means the concentration at half of the fitted maximal effect; nearly all actives have a fitted effect of over 50% in size
Tau FP inhib: qHTS for Inhibitors of Tau Fibril Formation, Fluorescence Polarization. K18 P301L tau heparin fibrillization, Alexa594 FP, 6 h. Potency, µM (series often up to 57.7 µM), for the others: at the top dose activity, negative = inhibition, actives largely listed as inhibitors. 280,000 compounds, 0.39% hits; further: potency means the concentration at half of the fitted maximal effect; nearly all actives have a fitted effect of over 55% in size
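Human K18 P301L fragment (15 uM unlabeled plus 0.24 uM Alexa 594-labeled) in 100 mM sodium acetate pH 7 with compound, aggregation induced by 20 uM heparin for 6 hr at 37 C. ThT (30 uM) added for 1 hr, then Alexa 594 FP read.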
KDM4E inh: qHTS Assay for Inhibitors of Human Jumonji Domain Containing 2E (JMJD2E); Lysine-specific demethylase 4E (Homo sapiens), B2RXH2; JMJD2E catalytic domain, FDH-coupled NADH fluorescence (FDH is formaldehyde dehydrogenase); Potency, µM (series often up to 57.1 µM), for inactives: top-dose activity change, negative = inhibition, hits mostly inhibitors; AID 2147, 2009; 230,000 compounds, 1.6% hits; active means well fitted inhibition curve with a large enough effect, not every such curve was filed as active; inconclusive means small, poorly fitted or top-dose-only effect, or another doubt; inactive means no such curve, though single readings can be large or run the other way;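 further: potency means the concentration at half of the fitted maximal effect; 0% = wells with enzyme and -100% = buffer wells without enzyme; nearly all actives have a fitted effect of over 50% in size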
Target sequence (B2RXH2 1-337 limits assumed): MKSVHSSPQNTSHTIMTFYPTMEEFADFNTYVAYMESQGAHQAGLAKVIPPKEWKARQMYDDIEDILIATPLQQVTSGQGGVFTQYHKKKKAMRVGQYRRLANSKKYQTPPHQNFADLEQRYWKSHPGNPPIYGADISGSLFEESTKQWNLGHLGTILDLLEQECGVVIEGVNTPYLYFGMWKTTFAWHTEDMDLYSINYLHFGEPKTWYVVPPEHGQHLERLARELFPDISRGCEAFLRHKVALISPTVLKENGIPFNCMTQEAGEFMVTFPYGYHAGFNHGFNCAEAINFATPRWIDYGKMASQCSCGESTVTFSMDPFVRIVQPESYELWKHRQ
Tau fluor cs: Counterscreen qHTS for Inhibitors of Tau Fibril Formation, Fluorescence Polarization | tau K18 P301L Alexa594 fluorescence, heparin fibrillization | Potency, µM (series often up to 57.7 µM), without a hit: top-dose activity change, negative = decrease | 280,000 compounds, 0.93% hits; further: potency means the concentration at half of the fitted maximal effect; nearly all actives have a fitted effect of over 55% in size
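Human tau K18 P301L (15 uM unlabeled, 0.24 uM Alexa 594-labeled) in 100 mM sodium acetate pH 7 with 20 uM heparin, 6 hr at 37 C. ThT 30 uM added, 1 hr ambient; Alexa 594 FP and total fluorescence read at 555/632 nm.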
* marks the source's active call; other numbers are inactive results; ? = inconclusive; . = no result given; [ ] = another dose, or the depositor's remark. Unless noted, the call rests on the fitted dose curve; in most records, active means well fitted curve in the direction sought with a large enough effect; inconclusive means small, poorly fitted or top-dose-only effect, or another doubt; inactive means no such curve, though single readings can be large; an effect the other way counts as inactive or inconclusive. Unless noted, on the % scale 0 is the no-effect control and ±100 the full control effect.

SMILES	PNC assembly inh	Tau fibril ThT	NPSR antag	Tau FP inhib	KDM4E inh	Tau fluor cs
COc1ccc(NS(=O)(=O)c2ccc3oc(Nc4ccc5c(c4)OCCO5)nc3c2)cc1	23	?	?	?	?	13µM*[quencher]
COc1cccc(/C=N/NC(=O)c2ccc(-c3ccccc3)cc2)c1O	23	?	-3%[46.1 µM]	2%	?	-29%
CCN1CCN(c2csc3ccc(F)cc3c2=O)CC1	.	?	.	4%	.	-5%
CNc1sc(C(=O)c2ccc(F)cc2)c(N)c1-c1nc2ccccc2s1	4	16µM*	?	-1%	-1%	?
NS(=O)(=O)c1ccc(NC(=O)COC(=O)c2cn(-c3ccccc3)nc2-c2ccccc2)cc1	.	0%	-51%	11µM*	?	?
CCCN1C(=O)C(NC(=O)c2ccccc2OC)(C(F)(F)F)C(C(=O)OC)=C1C (stereo unspecified)	.	6%	.	-2%	.	-12%
COc1ccc(-c2nc3ccccc3o2)cc1NC(=O)COc1ccc(C(C)(C)C)cc1	.	2%	.	-6%	.	-9%
CCCN(CCC)S(=O)(=O)c1ccc2c(c1)N(CC(=O)NCc1ccc(F)cc1Cl)C(=O)CS2	.	-4%	.	-9%	.	?
Cc1nc2c(c(C)c1C#N)C(=O)c1ccccc1-2	-96*	-9%	5%	-2%	-3%	-7%
Oc1[nH]c(=S)sc1C=C1N=c2ccccc2=N1	.	14µM*	?	-1%	-2%	-29%
Cc1ccccc1C(=O)Nc1cccc(OCc2cc(=O)n3c4c(sc3n2)CCCC4)c1	.	-16%	.	-1%	.	-27%
COC(=O)c1c(-c2cccs2)csc1NC(=O)c1cc(OC)c(OC)c(OC)c1	.	11µM*	.	?	.	-20%
CCC(C)Sc1oc(-c2ccco2)nc1S(=O)(=O)c1ccc(Cl)cc1 (stereo unspecified)	.	-15%	.	-3%	.	?
O=C(CNC(=O)c1ccco1)N=Nc1c(O)n(CCc2ccccc2)c2ccccc12	.	?	-15%	-6%	6%	-17%
O=S(=O)(c1ccc(Cl)cc1)N1CCN(Cc2ccc(O)c3ncccc23)CC1	.	?	-1%	0%	25µM*	-16%
CCCCCN1C(C(=O)c2ccccc2)=C(NC(=O)c2ccccc2Cl)c2ccccc2S1(=O)=O	.	-1%	.	-5%	.	-30%
Cn1c(CNC(=O)CSc2n[nH]c(-c3ccccc3Cl)n2)nc2ccccc21	.	-6%	.	-7%	.	-8%
O=C1CC(c2ccc(O)c(O)c2)Oc2cc(O)cc(O)c21 (stereo unspecified)	.	?	-16%	-1%	28µM*	-21%
CC1CCN(C(=O)CSc2nnc(Cc3cccn3C)n2CCc2ccccc2)CC1	-95*	?	-14%	-5%	-9%	-8%
Cc1ccc(-n2nc(C)c3c(C)c(CCC(=O)NCc4ccc(Cl)cc4)c(C)nc32)cc1	.	14%	.	-6%	.	-7%
CSC1=C(C#N)C(c2cccs2)CC(=O)N1C (stereo unspecified)	10	-8%	0%[46.1 µM]	2%	?	-1%
Oc1cccc(/C=N/Nc2cc(N3CCCC3)nc(N3CCCC3)n2)c1	53	?	-51%	-1%	-24%	16µM*[quencher]
CCCCc1nn2c(N)c(/C=C3\C=Nc4ccccc43)c(=O)nc2s1	?	6%	-14%	-10%	-3%	9%
CC(=O)c1cccc(NC(=O)c2ccc(-n3c(C)nnc3C)cc2)c1	.	-1%	.	-7%	.	-1%
COc1ccccc1Oc1coc2c(CN(C)C)c(O)ccc2c1=O	65	2%	16%[46.1 µM]	-1%	?	4%
SMILES	PNC assembly inh	Tau fibril ThT	NPSR antag	Tau FP inhib	KDM4E inh	Tau fluor cs
O=C(c1ccccc1)c1c[nH]cc1-c1ccccc1	-100*	4%	5%[46.1 µM]	-8%	-6%	0%
N#C/C(=N\Nc1cccc2ccccc12)c1nnc2n1CCCCC2	-113*	12%	-31%	-8%	-2%	3%
Cc1cccc(/C=N/NC(=O)C2CCCNC2=O)c1 (stereo unspecified)	-85*	5%	4%	0%	7%	1%
c1ccc(N2CCN(c3ncnc4[nH]ncc34)CC2)cc1	.	?	.	3%	.	-13%
Cc1cc(C)c2c(=O)n(CC(=O)N3CCC(N4CCCCC4)CC3)sc2n1	0	25µM*	-14%[46.1 µM]	25µM*	?	?
CN1CCN(Cc2ccc(OCc3ccccc3)cc2)CC1	-86*	-10%	-4%[46.1 µM]	4%	4%	-3%
O=C(Nc1ccc(Br)cc1F)c1cc(S(=O)(=O)NC2CCCC2)ccc1F	.	7%	.	-12%	.	-17%
O=C(OCC1CCCO1)c1ccc2c(c1)N(Cc1ccccc1)C(=O)c1ccccc1S2(=O)=O (stereo unspecified)	.	6%	.	8%	.	-16%
O=c1c(OC2OC(CO)C(O)C(O)C2OC2OC(CO)C(O)C(O)C2O)c(-c2ccc(O)cc2)oc2cc(O)cc(O)c12 (stereo unspecified)	.	-5%	6%	-1%	28µM*	-11%
Cc1nnsc1SCCNC(=O)c1c(F)cccc1F	-82*	-19%	-13%[46.1 µM]	1%	1%	-10%
COCCCn1c(SCC(=O)NCc2ccccc2)nc2ccccc2c1=O	-100*	-3%	-3%[46.1 µM]	-7%	3%	-7%
O=C(Nc1ccc(N2CCN(C(=O)c3ccco3)CC2)cc1)c1ccco1	.	?	-5%	4%	4%	-5%
CC1CC(C)CN(C(=S)Nc2ccc3nc4n(c(=O)c3c2)CCCCC4)C1 (stereo unspecified)	-15	5%	17%	9%	0%	6%
CC(C)CCn1nnc2sc(-c3ccccc3)cc2c1=O	.	?	.	-4%	.	-26%
Cc1cc(C)c2sc(C)[n+](CCCS(=O)(=O)[O-])c2c1	.	-1%	-19%	5%	-6%	-3%
COc1cccc(C(c2c(O)nc(SC)n(C)c2=O)c2c(O)nc(SC)n(C)c2=O)c1	?	13µM*	-3%[46.1 µM]	?	4%	-17%
Cc1oc(/N=C/c2ccccc2O)c(C#N)c1C	-25	5%	-12%[46.1 µM]	-1%	5%	11%
CC1=C(C(=O)NCc2ccccc2Cl)C2(CCCCCC2)OC1=O	.	2%	.	7%	.	-6%
CCC(C)c1ccc(C2C3=C(Nc4nc(N)[nH]c(=O)c42)c2ccccc2C3=O)cc1 (stereo unspecified)	.	?	4%	-5%	12%	?
Cc1ccc(-n2c(N)c(C(=O)N3CCOCC3)sc2=S)cc1	-126*	2%	-10%[46.1 µM]	2%	?	5%
CCOC(=O)c1c(N)sc2c1CCSC2	7	25µM*	0%[46.1 µM]	-14%	?	?
